PK Bst = Pyruvate Kinase; Potency, µM; purified pyruvate kinase, luminescence ATP production; ribose 5-phosphate activator present at AC10; 51,000 tested, 1.2% active; in the data active means potency below about 11 µM; inconclusive means mostly about 12 µM to 25 µM;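 the screen sought inhibitors and activators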
USP2a inhib = qHTS Assay for Inhibitors of Ubiquitin-specific Protease USP2a. Potency, µM (titrated, usually from 38.3 µM), usual class: inhibitors. AID 927, 2007. Ubiquitin carboxyl-terminal hydrolase 2 (Homo sapiens), O75604. USP2a enzymatic assay, qHTS inhibition. 60,000 tested, 0.1% active; further: nearly all actives have a fitted effect of over 60% in size
Target sequence (O75604 whole entry, looked up): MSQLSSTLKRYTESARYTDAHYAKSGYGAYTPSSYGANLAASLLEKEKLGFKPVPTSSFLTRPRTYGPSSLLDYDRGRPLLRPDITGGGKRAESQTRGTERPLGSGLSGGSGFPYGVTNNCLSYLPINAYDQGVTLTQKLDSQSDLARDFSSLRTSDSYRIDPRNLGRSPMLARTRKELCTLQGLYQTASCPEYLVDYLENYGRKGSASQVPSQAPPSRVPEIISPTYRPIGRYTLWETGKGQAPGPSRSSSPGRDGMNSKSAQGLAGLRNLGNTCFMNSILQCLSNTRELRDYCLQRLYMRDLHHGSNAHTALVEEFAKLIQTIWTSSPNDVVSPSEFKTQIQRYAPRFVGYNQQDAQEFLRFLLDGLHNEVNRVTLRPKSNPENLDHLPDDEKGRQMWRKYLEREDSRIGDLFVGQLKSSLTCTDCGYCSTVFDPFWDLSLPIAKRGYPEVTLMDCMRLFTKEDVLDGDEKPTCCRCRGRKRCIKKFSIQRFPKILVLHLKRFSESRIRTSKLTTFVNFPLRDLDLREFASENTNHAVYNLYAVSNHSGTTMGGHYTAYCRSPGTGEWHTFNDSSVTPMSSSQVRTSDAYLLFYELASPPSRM
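20 nM USP2 core + cpd, 30 min RT; add 20 nM Ub-PLA2/20 uM NBD C6-HPC; read Ex460/Em535 at 0 h and 2.5 h. Normalized to NEM; qHTS curve fit/classification.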
Hsp90 Hop PPI = qHTS Assay for Disrupters of an Hsp90 Co-Chaperone Interaction. AlphaScreen TPR2A-His6 binding biotin-Hsp90 C-terminal peptide. Potency, µM (highest dose often 57 µM). 71,000 tested, 0.44% active. AID 595, 2007; active means well fitted curve in either direction with a large enough effect; inconclusive means small, poorly fitted or top-dose-only effect, or another doubt
UbGFP stabilizer = Ubiquitin-GFP Assay; Ubiquitin-GFP reporter cells, proteasome inhibition, GFP fluorescence; response scale: untreated = 0%, 10 µM MG-132 = 100%; Potency, µM (doses to about 45.9 µM), hits mostly activators; 67,000 tested, under 10 active; AID 526, 2006; active means well fitted activation curve with a large enough effect, not every such curve was filed as active; inconclusive means small, poorly fitted or top-dose-only effect, or another doubt; inactive means no such curve, though single readings can be large or run the other way
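Proteasome block read as GFP accumulation: ubiquitin(G76V)-GFP U2OS cells exposed to compound (2.9 nM–46 uM) for 4 hr at 37 C. Normalization used untreated cells as 0% and 10 uM MG-132 as 100%; concentration-response curves fitted.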
HBB splicing = qHTS Assay for Modulators of Hemoglobin Beta Chain Splicing; HBB splicing reporter cell assay, activation; EGFP reporter with mutant IVS2-654 intron; response scale: normalised to 500 nM splice-correcting PNA; Potency, µM (highest dose often 46.1 µM), hits mostly activators; 65,000 tested, 0.06% active; AID 925, 2007
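Compounds were applied for 2 days to HeLa EGFP-654 cells, 500/well in Optimem with 2% FCS. The reporter's EGFP is disrupted by mis-splicing of beta-globin intron IVS2-654. Readout: summed well GFP fluorescence from 488 nm laser scanning; reference was 500 nM antisense […] 654 PNA.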
Epigenetic mod = qHTS Assay for Epigenetic Modulators. mouse C127i GFP locus derepression, cytometry, 30 h. Potency, µM (top dose mostly 46.1 µM). 68,000 tested, 0.09% active
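Locus derepression in mouse mammary C127i cells whose integrated CMV-GFP reporter is normally silent; GFP expression after 30 h compound treatment was quantified by counting fluorescent cells.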
Hits are given with their value; [ ] = remark or other dose. This is a sample that favours compounds with a hit; in the whole collection about 1.3% have one here. Unless noted, the call rests on the fitted dose curve; in most records, active means well fitted curve in the direction sought with a large enough effect; inconclusive means small, poorly fitted or top-dose-only effect, or another doubt; inactive means no such curve, though single readings can be large; an effect the other way counts as inactive or inconclusive.

What do the screens show for `Cc1cc(NC(=O)c2ccccc2F)n(-c2nc3ccccc3[nH]2)n1`?
PK Bst: inactive; USP2a inhib: inactive; Hsp90 Hop PPI: inactive; UbGFP stabilizer: inactive; HBB splicing: inactive; Epigenetic mod: inactive

What do the screens show for `Nc1ncnc2c1ncn2[C@@H]1O[C@@H](COP(=O)(O)OP(=O)(O)OP(=O)(O)OP(=O)(O)OC[C@@H]2O[C@@H](n3cnc4c(N)ncnc43)[C@@H](O)[C@H]2O)[C@H](O)[C@@H]1O`?
USP2a inhib: inactive; Hsp90 Hop PPI: inactive; UbGFP stabilizer: inactive; HBB splicing: inactive; Epigenetic mod: inactive

How did CCOC(=O)c1[nH]cnc1C(=O)O do in these assays?
PK Bst: inactive; Hsp90 Hop PPI: 25µM; UbGFP stabilizer: inactive; HBB splicing: inactive; Epigenetic mod: inactive

How did COc1ccc(N2CCN(C(=O)c3ccc(C)c(Cl)c3)CC2)cc1 do in these assays?
PK Bst: 6.4; USP2a inhib: inactive; Hsp90 Hop PPI: inactive; UbGFP stabilizer: inactive; HBB splicing: inactive; Epigenetic mod: inactive

Results for c1ccc2c3c([nH]c2c1)-c1[nH]ncc1CC3 ?
PK Bst: 3.1; USP2a inhib: inactive; Hsp90 Hop PPI: inactive; UbGFP stabilizer: inactive; HBB splicing: inactive; Epigenetic mod: inactive

Results for CN1CCN(c2ncc3nc(-c4ccccc4)c(=O)n(Cc4ccc(F)cc4)c3n2)CC1 ?
USP2a inhib: inactive; Hsp90 Hop PPI: inactive; UbGFP stabilizer: inactive; HBB splicing: inactive; Epigenetic mod: inactive[9.22 µM]

Results for Cc1cc(N/C=C/C(=O)c2cccc3ccccc23)no1 ?
PK Bst: 9.3; Epigenetic mod: inactive

How did Cc1nnc(NC(=O)c2sc3ccccc3c2Cl)s1 do in these assays?
PK Bst: 2.1; USP2a inhib: inactive; Hsp90 Hop PPI: inactive; UbGFP stabilizer: inactive; HBB splicing: inactive; Epigenetic mod: inactive

What do the screens show for `CN(C)Cc1ccccc1-c1cc(NCc2cccs2)ncn1`?
USP2a inhib: inactive; Hsp90 Hop PPI: inactive; UbGFP stabilizer: inactive; HBB splicing: inactive; Epigenetic mod: inactive[9.22 µM]

Results for NC(=O)CSc1nc2sc3c(c2c2ncnn12)CCCC3 ?
PK Bst: 1.3; USP2a inhib: inactive; Hsp90 Hop PPI: inactive; HBB splicing: inactive[0.369 µM]; Epigenetic mod: inactive

What do the screens show for `COc1ccc(C(=O)NC(=O)Nc2cc(C)ccn2)cc1`?
PK Bst: 0.64; USP2a inhib: inactive; Hsp90 Hop PPI: inactive; UbGFP stabilizer: inactive; HBB splicing: inactive; Epigenetic mod: inactive

How did COc1ccc(-c2coc3ccc(O[C@@H]4O[C@@H](COC(C)=O)[C@@H](OC(C)=O)[C@@H](OC(C)=O)[C@H]4OC(C)=O)c(OC(C)=O)c3c2=O)cc1 do in these assays?
Hsp90 Hop PPI: inactive; UbGFP stabilizer: inactive; Epigenetic mod: inactive[9.22 µM]

How did CC1CCCC(C)N1C(=O)c1cc(-c2ccc(Cl)c(Cl)c2)on1 (stereo not given) do in these assays?
PK Bst: 7.7; USP2a inhib: inactive; Hsp90 Hop PPI: inconclusive; UbGFP stabilizer: inactive; HBB splicing: inactive; Epigenetic mod: inactive

How did CN1CCN(c2ncc3nc(-c4cccs4)c(=O)n(Cc4ccc(F)cc4)c3n2)CC1 do in these assays?
USP2a inhib: inactive; Hsp90 Hop PPI: inactive; UbGFP stabilizer: inconclusive; HBB splicing: inconclusive; Epigenetic mod: 4µM

Results for Cc1cc(C(=O)Nc2cnn(Cc3ccc(Cl)cc3Cl)c2)no1 ?
PK Bst: 9.2; USP2a inhib: inactive; Hsp90 Hop PPI: inactive; UbGFP stabilizer: inactive; HBB splicing: inactive; Epigenetic mod: inactive

How did C=C1C(=O)O[C@H]2C[C@@]3(C)CCCC(=C)[C@@H]3C[C@H]12 do in these assays?
Hsp90 Hop PPI: inactive; UbGFP stabilizer: inactive; Epigenetic mod: inactive[9.22 µM]

Results for CCOC(=O)N1CCC(NC(=O)c2cccc3c2C(=O)N(Cc2cccnc2)C3)CC1 ?
PK Bst: inactive; USP2a inhib: inactive; Hsp90 Hop PPI: inactive; UbGFP stabilizer: inactive; HBB splicing: inactive; Epigenetic mod: inactive

How did CC1(C)S[C@@H]2[C@H](NC(=O)COc3ccccc3)C(=O)N2[C@H]1C(=O)O (tested in a mixture with another compound) do in these assays?
USP2a inhib: inactive; Hsp90 Hop PPI: inactive; UbGFP stabilizer: inactive; HBB splicing: inactive; Epigenetic mod: inactive

What do the screens show for `COc1ccc(N2CCN(c3oc(COc4ccccc4)nc3C#N)CC2)cc1`?
PK Bst: inactive; USP2a inhib: inactive; Hsp90 Hop PPI: 13µM; UbGFP stabilizer: inactive; Epigenetic mod: inactive

What do the screens show for `N#Cc1cc2c(nc1SCc1cccnc1)CCC2`?
PK Bst: inactive; USP2a inhib: inactive; Hsp90 Hop PPI: inactive; UbGFP stabilizer: inactive; HBB splicing: inactive; Epigenetic mod: inactive

How did CCCCC[C@H](O)c1cccc(OCc2ccc3ccccc3n2)c1 do in these assays?
USP2a inhib: inactive; Hsp90 Hop PPI: inactive; UbGFP stabilizer: inactive; HBB splicing: inactive; Epigenetic mod: inactive

Results for O=C(NCCOc1ccccc1)c1ccc2c(c1)OCO2 ?
PK Bst: 8.1; USP2a inhib: inactive; Hsp90 Hop PPI: inactive; UbGFP stabilizer: inactive; HBB splicing: inactive; Epigenetic mod: inactive

Results for COc1ccc(NC(=O)N2CC[C@@]3(CCCN(C(C)=O)C3)C2)cc1 ?
USP2a inhib: 10µM; Hsp90 Hop PPI: inactive; UbGFP stabilizer: inactive; HBB splicing: inactive; Epigenetic mod: inactive[9.22 µM]

Results for C(=Nc1cnc2ccccc2c1)c1ccc2ccccc2n1 ?
Hsp90 Hop PPI: inactive[11 µM]; UbGFP stabilizer: inactive[9.17 µM]; HBB splicing: inactive[9.22 µM]; Epigenetic mod: inactive[9.22 µM]

What do the screens show for `CCN1C(=O)[C@@H]2[C@H]3C(=CC[C@@H]2C1=O)C1(OCCCO1)[C@H]1O[C@@H]1[C@H]3O`?
HBB splicing: inactive[9.22 µM]

Results for Cc1ccc2nc(N/N=C\c3cccc(C)n3)cc(C)c2c1 ?
Hsp90 Hop PPI: inactive[11 µM]; UbGFP stabilizer: inactive[9.17 µM]; HBB splicing: inactive[9.22 µM]; Epigenetic mod: inactive[9.22 µM]

How did COc1ccccc1OCc1nc(C#N)c(N2CCC(C(N)=O)CC2)o1 do in these assays?
PK Bst: inactive; USP2a inhib: inactive; Hsp90 Hop PPI: inactive; UbGFP stabilizer: inactive; HBB splicing: inactive; Epigenetic mod: inactive

How did O=C(Nc1nc2ccccc2[nH]1)c1ccccc1F do in these assays?
PK Bst: 1.4; USP2a inhib: inactive; Hsp90 Hop PPI: inactive; UbGFP stabilizer: inactive; HBB splicing: inactive[1.84 µM]; Epigenetic mod: inactive

Results for COc1cccc(C2CC(c3ccccc3Cl)Nc3ncnn32)c1 (stereo not given) ?
PK Bst: 8.4; USP2a inhib: inactive; Hsp90 Hop PPI: inactive; UbGFP stabilizer: inactive; HBB splicing: inactive; Epigenetic mod: inactive

Results for CCCCN(CC)CCNS(=O)(=O)c1cccc2cccnc12 ?
Hsp90 Hop PPI: inactive; UbGFP stabilizer: inactive; HBB splicing: inactive

What do the screens show for `Cc1ccc2c(CC(=O)OCc3csc(C)n3)coc2c1`?
PK Bst: inactive; USP2a inhib: inactive; Hsp90 Hop PPI: inactive; UbGFP stabilizer: inactive; HBB splicing: inactive; Epigenetic mod: inactive

From PubChem
